# Assay results published in PubChem BioAssay (NCATS).
# Records with an inconclusive call do not appear. A call without a number means that no potency is given here. Calls of active or inactive are those of the source. The call rests on the fitted dose curve; in most records, active means well fitted inhibition curve with a large enough effect; inconclusive means small, poorly fitted or top-dose-only effect; inactive means no such curve, though single readings can be large or run the other way.
# Test system: Zika virus NS2B-NS3 protease (linked construct)
# Test: Primary screen NINDS Rhodamine qHTS for Zika virus inhibitors (AID 1347160); further: nearly all actives have a fitted effect of over 55% in size
# Conditions: purified NS2B-NS3 protease, Rhodamine110 substrate fluorescence; series mostly up to 57.1 µM
# How it was run: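 In 10 mM Tris-HCl pH 8.0 containing 0.01% Tween 20, linked NS2B-NS3 protease (25 nM final) is exposed to test compounds for 15 min. Cleavage of 1.5 microM Rhodamine110 substrate is tracked by fluorescence over 15 min.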
Structure (SMILES),Potency,outcome
COc1ccc(C2Oc3c(OC)cc(CCCO)cc3C2COC2OC(CO)C(O)C(O)C2O)cc1OC (centres undefined),inactive,–
C=CC(C)(O)CC[C@@H]1[C@@]2(C)CCCC(C)(C)C2CC[C@@]1(C)O (some centres undefined),inactive,–
Cc1cc2c(cc1N1C(=O)c3cccc4c(CCCO)ccc(c34)C1=O)n(C)c(=O)n2C,inactive,–
O=C1COc2nccc(-c3ccccc3F)c2CN1Cc1cc(C(F)(F)F)cc(C(F)(F)F)c1,inactive,–
Cc1cc(Nc2nc(-c3ccccc3)nc3ccccc23)n[nH]1,inactive,–
CCN(CC)C(=O)c1ccc(Nc2nc(OCC3CCCCC3)c3[nH]cnc3n2)cc1,inactive,–
CC1(C(=O)Nc2ccc(F)nc2)CCCN1c1nc(Nc2cc(C3CC3)[nH]n2)c2cccn2n1 (centres undefined),inactive,–
C/C=C(\C)C(=O)OC1C=C(C)CC(OC(=O)c2ccc(O)cc2)C2C1(C)CCC2(O)C(C)C (centres undefined),inactive,–
CC(C)(C)c1ccc2c(c1)CC[C@H]2NC(=O)Nc1cccc2[nH]ncc12,inactive,–
O=C(Nc1ccc(-n2nc(C(F)(F)F)cc2C(F)(F)F)cc1)c1ccncc1F,inactive,–
O=C(Nc1cccc2cccnc12)c1ccc(N2C(=O)[C@@H]3C4C=CC(C4)[C@@H]3C2=O)cc1,inactive,–
CNc1ccc([N+](=O)[O-])c(Nc2ccc3[nH]ncc3c2)n1,inactive,–
CCOc1cccc(NC(=O)c2ccc(N3CCCC3)c(C(F)(F)F)c2)c1,inactive,–
COc1ccc(-n2c(SCCCN3C(=O)c4cccc5cccc(c45)C3=O)nnc2-c2ccncc2)cc1,inactive,–
CC(=O)OC1CC(C)C2(CCC3(CC(=O)OC3O)O2)C2(C)CCCC(C)(C)C12 (centres undefined),inactive,–
CC1CCC/C=C/C(=O)c2c(O)cc(O)cc2CC(=O)O1 (centres undefined),inactive,–
Nc1nc2c(nc(Br)n2[C@@H]2O[C@@H]3COP(=O)(O)O[C@H]3[C@H]2O)c(=O)[nH]1,inactive,–
C=C1C(=O)OC2/C=C(\CO)CC/C=C(\C=O)C(O)C(OC(=O)C(C)CC)C12 (centres undefined),inactive,–
C1=Cc2ccccc2C(=C2CCN(CCCCc3nn[nH]n3)CC2)c2ccccc21,inactive,–
CC(C)Nc1nc(Nc2ccccc2)nc(-c2ccccc2)n1,inactive,–

Structure (SMILES),Potency,outcome
Cc1c(NC(=O)c2cc3c(s2)CCCC3)cccc1-c1cn(C)c(=O)c(Nc2ccc(C3C(=O)N(C)CCN3C)cc2)n1 (centres undefined),inactive,–
Cc1cc2ncc(C(=O)NCC(C)(C)NCC(=O)N3CCC[C@H]3C#N)cn2n1,inactive,–
CC1=C(c2ccc(NC(=O)c3c(F)cccc3F)cc2)CN(c2nccs2)CC1,inactive,–
O=C1Cc2c([nH]c3ccc(Br)cc23)-c2ncccc2N1,inactive,–
C/C=C(/C)C(=O)O[C@@H]1C[C@@H](OC(=O)CC(C)C)C2(C)C3C(=O)C=C(C)C2C3C1(C)C (some centres undefined),inactive,–
CNCCC(c1cccs1)c1ccc(O)c2ccccc12 (centres undefined),inactive,–
CN(C)CCOC(C)(c1ccccc1)c1ccc(Cl)cc1 (centres undefined),inactive,–
CCC(CC)C(c1ccc(Nc2nc3ccccc3s2)cc1)n1cncn1 (centres undefined),inactive,–
C/C=C/C=C/C(=O)O[C@@H]1C=C2COC(=O)[C@]2(O)[C@@]2(C)CCCC(C)(C)[C@H]12,inactive,–
C=C[C@@]12COC(=O)C(=C)[C@@H]1[C@@H](O)[C@H](C(=C)C(=O)OC)[C@@H](O)C2,inactive,–
COC(=O)/C=C/C=C/C(=O)OC1C=C2COC(=O)C2(O)C2(C)CCCC(C)(C)C12 (centres undefined),inactive,–
Cc1nc2cc(C(=O)NCc3ccccn3)nn2c(C)c1Cc1cccc(Cl)c1,inactive,–
CC[C@H](C(=O)Nc1ccccc1N1CCCC1)c1ccccc1,inactive,–
COc1c(C(O)CC(C)C)ccc2c1C(=O)OCc1cc(C)cc(O)c1O2 (centres undefined),inactive,–
O=C(Nc1ccc(N2C(=O)[C@@H]3[C@H](C2=O)[C@@H]2C=C[C@H]3C2)c(Cl)c1)c1ccccn1,inactive,–
CC(=O)O[C@@H]1CC2C(C)(C)C(=O)C=C[C@]2(C)C2CC[C@@]3(C)[C@H](c4ccoc4)OC(=O)[C@H]4O[C@]43[C@@]21C (some centres undefined),inactive,–
C/C=C(/C)C(=O)OC1CC(C)(C)CC2C3=CCC4C5(C)CCC(O[C@@H]6O[C@H](C(=O)O)[C@@H](O)[C@H](O)[C@H]6O[C@@H]6O[C@H](CO)[C@H](O)[C@H](O[C@@H]7OC[C@H](O)[C@H](O)[C@H]7O[C@@H]7O[C@H](CO)[C@@H](O)[C@H](O)[C@H]7O)[C@H]6O)C(C)(C)C5CCC4(C)C3(C)C(O)C(O)C12CO (some centres undefined),–,inactive [at 10.7 µM]
CC(=O)OC1[C@H]2[C@@H](C[C@@H](C)[C@@H]3C=CC(=O)[C@@]13C)OC(=O)[C@@H]2C (some centres undefined),inactive,–
CC(C)NC(=O)COc1cccc(-c2nc(Nc3ccc4[nH]ncc4c3)c3ccccc3n2)c1,inactive,–
